Screens deposited in PubChem BioAssay by National Center for Advancing Translational Sciences (NCATS).
Rows were chosen to be rich in hits. Some 12% of all compounds tested hit in one or more screens of this group.
AMA1 RON2 block: inhibitors of Plasmodium falciparum AMA1-RON2 interaction | AlphaScreen AMA1-biotinylated RON2 peptide binding | Potency, µM (series often up to 58.2 µM), for inactives: at the highest dose activity change, negative = inhibition, actives largely listed as inhibitors | actives 0.2% (n = 360,000);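 further: 0% = vehicle wells and -100% = peptide control; nearly all actives have a fitted effect of over 45% in size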
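AMA1 (3D7) with his tag at 25 nM final met compounds first, then biotinylated RON2 peptide at 25 nM; detection used donor plus acceptor beads, 10 µg/mL apiece, read by AlphaScreen after 30 min at room temperature.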
HCV inh: blocks hepatitis C virus | Huh7.5.1 HCVcc-Cre infection, luciferase reporter, 44 h | Potency, µM (series often up to 41.8 µM), inactives show top-dose activity change, negative = inhibition, actives largely listed as inhibitors | actives 3.4% (n = 340,000); further: on the % scale 0 is the no-effect control and ±100 the full control effect
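Whole-lifecycle infectious HCVcc-Cre system; cells 1,000/well, compound then virus (~0.5 moi) added 4 h after plating, 44 h culture. Luciferase read 15 sec following 15 min substrate incubation, room temp.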
NS1 inh: blocks influenza NS1 protein function; actives 0.4% (n = 270,000); AID 2326; Potency, µM (highest dose often 46.1 µM), for inactives: at the top dose activity, positive = more growth; calls by dose curve; further: actives are rising curves; nearly all actives have a fitted effect of over 50% in size
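Read-out: OD600 growth recovery of NS1-expressing budding yeast. Cells grown overnight at 30C in -URA glucose medium, washed, resuspended and diluted 1:100 in 2% galactose assay medium, pH 6.0. Same strain lacking NS1 served as positive control.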
Pf growth 48h: P. falciparum growth inhibition at 48 hours (one generation); P. falciparum luciferase growth in erythrocytes, 48 h; Potency, µM (doses to about 28.7 µM), for inactives: at the top dose activity change, negative = inhibition, usual class: inhibitors; actives 5.9% (n = 310,000); further: on the % scale 0 is the no-effect control and ±100 the full control effect
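Firefly luciferase activity from engineered P. falciparum reports growth; inhibitors lower the luminescent signal. Cultures contained 2% hematocrit erythrocytes at 0.1% final parasitemia.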
Pf growth 96h: P. falciparum growth inhibition at 96 hour, primary screen for plastid delayed-death inhibitors; actives 6.9% (n = 320,000); P. falciparum luciferase reporter growth, 96 h; Potency, µM (top dose mostly 28.7 µM), for inactives: at the top dose activity change, negative = inhibition, hits mostly inhibitors; further: on the % scale 0 is the no-effect control and ±100 the full control effect
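P. falciparum expressing integrated firefly luciferase, in erythrocytes at 2% hematocrit, 0.05% parasitemia, incubated with compounds 96 h at 37 C, 5% CO2. Growth inhibition read as loss of luminescence; two-generation exposure targets delayed-death apicoplast inhibitors.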
SARS PLpro yeast: inhibitors of SARS-CoV papain-like protease in yeast | S. cerevisiae expressing SARS-CoV PLpro, growth rescue | Potency, µM (doses to about 32.9 µM), for the others: top-dose activity, positive = growth rescue, actives largely listed as activators | actives 0.19% (n = 330,000); calls by dose curve; further: 0% is about no effect; nearly all actives have a fitted effect of over 55% in size
An asterisk follows results filed as active; ? = inconclusive; / = no result shown; [ ] = dose if it differs, or a comment. Unless noted, the call rests on the fitted dose curve; in most records, active means well fitted curve in the direction sought with a large enough effect; inconclusive means small, poorly fitted or top-dose-only effect, or another doubt; inactive means no such curve, though single readings can be large; an effect the other way counts as inactive or inconclusive. Potency means the concentration at half of the fitted maximal effect.

SMILES | AMA1 RON2 block | HCV inh | NS1 inh | Pf growth 48h | Pf growth 96h | SARS PLpro yeast
CC1=C(C(=O)Nc2cccc(C(=O)N3CCC(C(N)=O)CC3)c2)SCCO1 | 11% | 14% | -2% | 13% | -2% | -2%
Cc1ccnc(Nc2nc(-c3ccccc3)cs2)c1 | 6% | ? | -12% | 29% | -14% | -4%
O=C(/C=C/c1ccccc1)OCc1ccccc1 | / | / | / | 15% | 22% | /
Cc1nc(N2CCN(c3ccccc3)CC2)nc2c1C(=O)CC(c1ccccc1)C2 (stereo unspecified) | -11% | -26% | 1% | 13% | -10% | 5%
COC(=O)c1ccc(OC(C)C(=O)c2ccc(C)cc2)cc1 (stereo unspecified) | 24% | 13% | 1% | -18% | ? | 8%
C[C@H](NC(=O)c1nc[nH]c1C(=O)N[C@@H](Cc1ccccc1)C(=O)OC(C)(C)C)C(=O)OC(C)(C)C | 116% | 11µM* | ? | 7.4µM* | ? | -2%
CN(C)c1cc[n+](CC(=O)c2ccc(OC(F)F)cc2)cc1 | -5% | 14% | -32% | 0.74µM* | 0.74µM* | -2%
CC(C)CC(COCc1cccc(C(F)(F)F)c1)N1CCN(C(=O)c2cccc(C(F)(F)F)c2)CCC1=O (stereo unspecified) | 1% | ? | 16% | ? | 15µM* | -3%
CCN(Cc1nc2ccccc2c(=O)[nH]1)C(=O)c1ccc(C)c(NC(=O)c2ccco2)c1 | 90% | -12% | / | -29% | 13µM* | 1%
Cc1noc(C)c1COC(=O)CCCc1c[nH]c2ccccc12 | -14% | -5% | -11% | 12µM* | ? | -12%
CCc1nc(SCC(=O)c2ccc3c(c2)OCCO3)c2ccccc2n1 | 43% | 8.9µM* | -3% | ? | 10µM* | -12%
COCc1cn(CC[C@@H]2CC[C@@H](NC(=O)Nc3ccc4c(c3)OCO4)[C@@H](CO)O2)nn1 | 2% | / | / | / | / | /
CCOc1ccc(NC(=S)NC(=O)/C=C/c2ccc(C)cc2)c([N+](=O)[O-])c1 | 3% | -31% | -11% | 7% | 64% | -17%
Cc1ccc(-c2nnc(N3CCCCC3)c3ccccc23)cc1 | -4% | ? | -67% | ? | -25% | -1%
COc1cc(NC(=O)c2ccc(Cl)cc2)c(OC)cc1NC(=O)CN1CCCCC1 | ? | 7.9µM* | / | -18% | -16% | 3%
COc1cc(S(=O)(=O)N(Cc2ccc(C)cc2)C2CCCCC2)ccc1-n1cnnn1 | -2% | -13% | 2% | 5.9µM* | / | -42%
CC(C(=O)NC1CCCCC1)N1CCN(S(=O)(=O)c2cccs2)CC1 (stereo unspecified) | 0% | 1% | / | 14% | -9% | -1%
CSc1ccc(C(=O)C2CCCN(Cc3cccn3-c3cccnc3)C2)cc1 (stereo unspecified) | -24% | 14µM* | 0% | 10µM* | 11% | -2%
COc1cc(NC(=O)c2cccs2)c(OC)cc1NC(=O)c1cccs1 | -5% | -12% | / | / | / | /
COCCCN1C(=O)C(CC(=O)NCCN2CCOCC2)CC(C(=O)N2CCCCCC2)=C1C (stereo unspecified) | 0% | / | / | / | / | /
CN1C(=O)N(C)C2(c3ccccc3)Nn3c(s/c(=C/c4ccco4)c3=O)=NC12c1ccccc1 (stereo unspecified) | -4% | -9% | ? | 12µM* | 128% | 0%
Cc1ccc2cc(C(c3nnnn3Cc3ccccc3)N3CCc4ccccc43)c(=O)[nH]c2c1C (stereo unspecified) | -5% | 7% | 3% | 10µM* | / | -1%
O=C(Nc1ccc(F)cc1)c1cccnn1 | 10% | 15% | -1% | / | 0% | 2%
COCc1cc(C)nc2sc(C(=O)Nc3ccc(C(=O)OC)cc3)c(N)c12 | 10% | -17% | 23% | -28% | 8% | 1%
CC(C)(C)c1csc(NC(=O)C2COc3ccccc3O2)n1 (stereo unspecified) | -9% | -42% | -2% | 38% | 55% | -9%
SMILES | AMA1 RON2 block | HCV inh | NS1 inh | Pf growth 48h | Pf growth 96h | SARS PLpro yeast
COc1ccc(NC(=O)C2CCCN2C(=O)OCc2ccccc2)cc1 (stereo unspecified) | 29% | 7% | 1% | 9% | 10% | 2%
CCc1nc2oc3cc(OC)ccc3c(=O)c2c(=O)n1Cc1ccco1 | ? | -13% | -17% | 12µM* | ? | 2%
c1ccc(-c2nc(NC3CCCC3)c3ccccc3n2)cc1 | 3% | 1.3µM* | -43% | ? | 10µM* | -6%
COc1ccccc1C1CCN(c2ccc(CO)cc2[N+](=O)[O-])CC1 | ? | ? | -4% | 125% | 4% | -4%
COc1ccc(C(=O)NC(=S)NCCc2ccccc2)cc1 | -19% | 10% | -2% | 12% | 22% | 1%
COc1ccc(-c2nc3c(c(SCC(=O)Nc4cccc(O)c4)n2)Cc2c(CO)cnc(C)c2O3)cc1 | 9% | ? | 16% | 9.3µM* | 4% | -9%
COc1cc(CNc2ccc(N3CCCCC3)cc2)ccc1OCC(=O)NC(C)(C)C | ? | 10µM* | -5% | 8% | 5.2µM* | -8%
CCc1ccc(CN2CCC(C(=O)Nc3ccc(Oc4ccccc4)nc3)CC2)o1 | -4% | 11µM* | 12% | ? | -40% | 2%
CCC1(C)CN=C(c2ccccc2)NC1 (stereo unspecified) | -22% | 9% | / | / | / | /
CCn1c(SCc2ccccc2)nnc1-c1ccc(S(=O)(=O)N2CCCCC2)cc1 | 7% | ? | -14% | 10µM* | 0% | -4%
CCOc1cc2c3c(c1)C1(C(=O)N3C(C)(C)C=C2C)C(C#N)=C(N)Oc2cc(O)ccc21 (stereo unspecified) | -2% | ? | -44% | 4.7µM* | / | -3%
FC(F)(F)c1nnc2c(Sc3ccccc3)nc3ccccc3n12 | 37% | ? | 3% | -18% | -14% | 0%
COC(=O)c1ccc(NC(=O)Cn2nc(C(=O)Nc3ccc(C)cc3)ccc2=O)cc1 | 10% | 11% | -4% | -8% | ? | 1%
COc1ccc(/C(C)=N/Nc2nc3ccccc3nc2C)cc1 | 19% | 13µM* | 1% | 32% | -19% | 0%
CC1Cc2ccccc2N1S(=O)(=O)c1cccc(C(=O)NC2CC2)c1 (stereo unspecified) | 3% | -30% | -8% | / | ? | -1%
Nc1ncc(Br)cc1S(=O)(=O)NCCC(=O)N1CCN(c2ccccc2)CC1 | 5% | 3% | -22% | 6.6µM* | 34% | 3%
CCn1cc(CN2CCC(C(=O)Nc3ccc(Oc4ccccc4)nc3)CC2)cn1 | 2% | ? | 20% | -9% | -29% | 1%
